Consider 6 compounds from PubChem BioAssay (NCATS).

The nature of assay [1]: Cell Viability - BJ (AID 421).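 Note: potency is the fitted concentration of half-maximal effect; cells exposed to compound for 40 hours at 37 °C before readout.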 Conditions: BJ fibroblast viability, qHTS. The method in brief:
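Luminescent ATP signal (CellTiter-Glo, 20 min at room temperature) served as the read-out of viable BJ cells after 40 hours of compound treatment. Responses were scaled between DMSO and 100 uM tamoxifen, and AC50 values were obtained by Hill modeling.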
On the technique in general: qHTS replaces the single test concentration by a dilution series.

Assay [2] in a line: Cellular Toxicity (caspase-3) N2a (AID 665; active = well fitted curve in the direction sought with a large enough effect; an effect the other way counts as inactive or inconclusive;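 note: compound exposure lasted 16 h at 37 °C before readout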). To be noted: N2a cells, luminescence, normalized: DMSO 0%, 10 µM staurosporine 100%; at 92.2 µM (top of the series). Summed up: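 N2a cells, 1500/well, 5 h settle at 37 °C; cpd 16 h, 37 °C; Caspase-Glo 3/7, 1 h RT; luminescence. Norm: DMSO = 0, 10 uM staurosporine = 100%. AC50, Hill fit.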
The nature of assay [3]: Cell Viability - LYMP1-003 - Assay at 40 hr (AID 964; active = well fitted curve in the direction sought with a large enough effect; an effect the other way counts as inactive or inconclusive; note: % is set by controls: 0 for no effect and ±100 for the full control effect; nearly all actives have a fitted effect of over 60% in size). The method in brief:
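Cells were seeded at 2500 per well and incubated 5 hr at 37 C. Compounds were added across a concentration series and left 40 hr at 37 C. CellTiter-Glo was added for 30 min at room temperature before luminescence reading.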

Assay [4] in a line: qHTS Assay for Identification of Small Molecule Inducers of Hypoxia Response (AID 2120; active = well fitted curve in the direction sought with a large enough effect in the signal ratio, with a control signal flat, not every such curve was filed as active; the % refers to the signal ratio; note: 0% is about no effect). The method in brief: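 ME-180 HRE-bla cells plated in Opti-MEM/0.5% dialyzed FBS, rested 4-5 h, then dosed with compound titrations by pin tool. After 17 h at 37 degrees C, CCF4 dye loaded 2.5 h at RT; 460/530 nm ratio gave %Activity and AC50.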
The target of assay [5] is Vitamin D3 receptor (Homo sapiens) (UniProt P11473). The assay can be described thus: qHTS assay for small molecule antagonists of vitamin D receptor signaling (AID 588541).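 Note: receptor activated by calcitriol during compound treatment; % is set by controls: 0 for no effect and ±100 for the full control effect.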 The method in brief:
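VDR-UAS-bla HEK293T cells in 2% charcoal-stripped FBS were stimulated with 1-alpha,25-dihydroxyvitamin D3 (3 nM final) plus compound for 16 h at 37 C. The beta-lactamase CCF4 readout was normalized to 50 nM agonist and DMSO, and Hill fits gave IC50.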

Assay [6] has the same target. The assay can be described thus: qHTS assay for small molecule agonists of vitamin D receptor signaling (AID 588543).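 Note: 0% = DMSO basal and 100% = reference agonist control.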 Summed up:
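qHTS in agonist mode: compound titrations stimulate a VDR-driven β-lactamase reporter in HEK293T cells over 16 h at 37 °C. Response normalized to 50 nM 1α,25-dihydroxyvitamin D3 = 100%, DMSO = 0%; Hill fitting gives EC50 and maximal response.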

Assay [7] can be described thus: qHTS assay for small molecule agonists of the antioxidant response element (ARE) signaling pathway (AID 651741; active = well fitted activation curve with a large enough effect in the signal ratio; the % refers to the signal ratio; note: % of control where 0% means no effect). The method in brief: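 CellSensor ARE-bla HepG2 cells (2,000/well) carrying ARE-driven beta-lactamase, exposed 16 h at 37 C. LiveBLAzer B/G FRET substrate added for 2 h at room temperature; fluorescence intensity read.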
Assay [8] can be described thus: qHTS assay for small molecule activators of the nuclear factor-kappa B (NF-kB) signaling pathway (AID 651749; active = well fitted activation curve with a large enough effect in the signal ratio; the % refers to the signal ratio; note: % of control where 0% means no effect). Conditions: NF-kB-bla ME-180 cells, beta-lactamase FRET ratio, 16 h; activation: stronger effect = higher value. The method in brief: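 NF-kB-bla ME-180 cells carrying a beta-lactamase reporter under an NF-kB response element, 2,000 cells/well, exposed to compound for 16 hr at 37C; FRET-based beta-lactamase fluorescence read-out of pathway activation.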

Assay [9] is described as follows: qHTS assay for small molecule agonists of the antioxidant response element (ARE) signaling pathway measured by Nrf2-dependant transcriptional activity - cell viability counter screen (AID 720653; active = well fitted curve in the direction sought with a large enough effect in the repeat runs; an effect the other way counts as inactive or inconclusive; note: % is set by controls: 0 for no effect and ±100 for the full control effect). To be noted: ARE-bla HepG2 viability, CellTiter-Glo ATP luminescence, 16 h; stronger effect = lower value. Summed up: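 ARE-bla HepG2 cells treated with compounds for 16 h at 37C; this counter screen measures viability as intracellular ATP by CellTiter-Glo luminescence after 30 min at room temperature.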

The nature of assay [10]: qHTS assay for small molecule activators of the human pregnane X receptor (PXR) signaling pathway (AID 720659; call rule not given here; note: 0% is about no effect).
Assay [11] deals with Bile acid receptor (Homo sapiens) (UniProt Q96RI1). The assay can be described thus: qHTS assay for small molecule agonists of farnesoid X receptor signaling (AID 588527).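 Note: 0% = vehicle basal and 100% = reference agonist.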 To be noted: HEK293T FXR-UAS-bla, beta-lactamase ratio, 16 h; stronger effect = higher value. The method in brief:
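FXR-UAS-bla HEK293T, 10% dialyzed FBS; cpds up to 92 uM titration, 16 h 37 C; CCF4 dye 2 h RT; fluorescence. Normalized to chenodeoxycholic acid 100 uM (100%) and DMSO (0%); Hill fit gives EC50, efficacy.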

Assay [12] can be described thus: KB-8-5-11 P-gp reporter qHTS against the NCATS DSHEA and TCM libraries (AID 1919977; active = well fitted curve in the direction sought with a large enough effect; an effect the other way counts as inactive or inconclusive; note: 0% is about no effect). The method in brief:
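Cells were seeded, allowed ~4 h to attach, dosed by pin tool (substance titrations), incubated ~72 h at 37C, then lysed with CellTiter-Glo for 30 min at room temperature before luminescence reading.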

Assay [13] in a line: Cell Viability - SH-SY5Y (AID 544; active = well fitted curve in the direction sought with a large enough effect; an effect the other way counts as inactive or inconclusive;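 note: 0% = DMSO alone and -100% = 100 µM tamoxifen; nearly all actives have a fitted effect of over 55% in size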). To be noted: SH-SY5Y neuroblastoma cell viability; viability change, negative = cytotoxic: at 92.2 µM (top of the series). The method in brief: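 Luminescent ATP read-out (CellTiter-Glo) measures loss of viable SH-SY5Y neuroblastoma cells after 40 hr compound exposure at 37 °C. AC50 values derive from standard Hill modelling of qHTS concentration-response data.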

A short description of assay [14]: Cell Viability - LYMP2-009 (AID 968; active = well fitted curve in the direction sought with a large enough effect; an effect the other way counts as inactive or inconclusive;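 note: cells exposed to compound for 24 h at 37 °C; 0% = DMSO alone and the full-kill end = tetraoctylammonium bromide at 92 µM; nearly all actives have a fitted effect of over 55% in size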).
The nature of assay [15]: Cell Viability - LYMP2-017 (AID 972; active = well fitted curve in the direction sought with a large enough effect; an effect the other way counts as inactive or inconclusive;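 note: cells exposed to compound for 24 hours at 37 °C; % is set by controls: 0 for no effect and ±100 for the full control effect; nearly all actives have a fitted effect of over 55% in size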). The method in brief:
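2500 cells/well, 5 h 37 C; cpd 24 h 37 C in complete medium; CellTiter-Glo, 30 min RT; luminescence (ATP). AC50 via Hill fit, qHTS.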

In assay [16] the target is Bile acid receptor (Homo sapiens) (UniProt Q96RI1). The assay is described as follows: qHTS assay for small molecule antagonists of farnesoid X receptor signaling (AID 588526). Note: % is set by controls: 0 for no effect and ±100 for the full control effect. The method in brief: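 Antagonist mode: titrated compounds tested against chenodeoxycholic acid stimulation (normalized to 50 uM CDCA and DMSO) in GeneBLAzer HEK293T cells for 16 h. Beta-lactamase read by CCF4 fluorescence; IC50 from Hill fits.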
Bile acid receptor (Homo sapiens), sequence (Q96RI1 whole entry, looked up): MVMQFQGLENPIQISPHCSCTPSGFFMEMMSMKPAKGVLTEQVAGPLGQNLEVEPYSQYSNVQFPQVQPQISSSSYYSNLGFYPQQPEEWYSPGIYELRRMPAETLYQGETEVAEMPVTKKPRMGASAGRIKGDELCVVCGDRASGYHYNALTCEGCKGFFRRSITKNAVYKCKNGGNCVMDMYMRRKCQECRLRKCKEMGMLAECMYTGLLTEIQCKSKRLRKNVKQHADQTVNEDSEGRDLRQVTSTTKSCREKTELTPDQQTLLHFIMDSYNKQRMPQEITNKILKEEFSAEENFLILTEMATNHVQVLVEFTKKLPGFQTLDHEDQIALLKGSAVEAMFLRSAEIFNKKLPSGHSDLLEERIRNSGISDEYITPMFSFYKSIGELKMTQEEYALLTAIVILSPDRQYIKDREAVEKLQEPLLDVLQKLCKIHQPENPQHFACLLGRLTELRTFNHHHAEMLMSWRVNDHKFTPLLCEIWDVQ

Assay [17] addresses Thyroid hormone receptor beta (Homo sapiens) (UniProt P10828). The assay is described as follows: qHTS assay for small molecule agonists of thyroid hormone receptor beta signaling (AID 588545). Summed up:
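Agonist-mode beta-lactamase reporter assay, HEK 293 cells, 2% charcoal/dextran FBS; cells plated 4 hrs, compound 18 hrs at 37 C, CCF4 2 hrs RT. Normalized to 10 nM T3 (100%) and DMSO (0%); Hill fit gives EC50, efficacy.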

In assay [18] the target is Retinoic acid receptor RXR-alpha (Homo sapiens) (UniProt P19793). The assay can be described thus: qHTS assay for small molecule antagonists of retinoid X receptor alpha signaling (AID 588546; active = well fitted inhibition curve with a large enough effect in the signal ratio, with a control signal flat, not every such curve was filed as active; the % refers to the signal ratio;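 note: cells stimulated with 9-cis-retinoic acid as agonist; % is set by controls: 0 for no effect and ±100 for the full control effect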). Conditions: HEK293T RXRa-UAS-bla, beta-lactamase ratio, antagonist mode. Summed up:
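Beta-lactamase reporter inhibition, read as CCF4 fluorescence ratio (ex 405, em 460/530 nm) after 2 h at RT. HEK293T UAS-bla cells, 2500/well, were stimulated with 9-cis-RA at 500 or 100 nM final alongside test compound for 18 h at 37 C.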

Assay [19] is described as follows: qHTS assay for small molecule disruptors of the mitochondrial membrane potential - 5 hr assay (AID 651755). Note: % is set by controls: 0 for no effect and ±100 for the full control effect; nearly all actives have a fitted effect of over 40% in size. The method in brief:
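HepG2 cells (2,000/well), attached overnight, exposed to compound 5 hr at 37C, then Mito-MPS dye 30 min. Fluorescence read for monomers (490/535 nm) and aggregates (540/590 nm).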

The nature of assay [20]: qHTS assay for small molecule antagonists of peroxisome proliferator-activated receptor delta signaling (AID 588535).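 Note: cells co-treated with a PPAR-delta agonist as stimulator during compound exposure.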 To be noted: HEK293T PPARd-UAS-bla, beta-lactamase FRET ratio, 18 h; 460 nm channel. Summed up:
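Antagonist-mode beta-lactamase reporter (GeneBLAzer PPAR-delta-UAS-bla) in HEK293T cells, 2% charcoal/dextran FBS, 4000 cells/well. Compound titrations, 18 h at 37 C; CCF4 ratio read, IC50 and efficacy from Hill fits.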

Several values for one entry are separate records, joined by “and”; a condition that tells them apart may be missing. Equal entries are not always repeated. Results filed as inconclusive are left out. Activity calls are given as the source filed them. Unless noted, calls come from the whole dose curve.

Vitamin D3 receptor (Homo sapiens), sequence (P11473 whole entry, looked up): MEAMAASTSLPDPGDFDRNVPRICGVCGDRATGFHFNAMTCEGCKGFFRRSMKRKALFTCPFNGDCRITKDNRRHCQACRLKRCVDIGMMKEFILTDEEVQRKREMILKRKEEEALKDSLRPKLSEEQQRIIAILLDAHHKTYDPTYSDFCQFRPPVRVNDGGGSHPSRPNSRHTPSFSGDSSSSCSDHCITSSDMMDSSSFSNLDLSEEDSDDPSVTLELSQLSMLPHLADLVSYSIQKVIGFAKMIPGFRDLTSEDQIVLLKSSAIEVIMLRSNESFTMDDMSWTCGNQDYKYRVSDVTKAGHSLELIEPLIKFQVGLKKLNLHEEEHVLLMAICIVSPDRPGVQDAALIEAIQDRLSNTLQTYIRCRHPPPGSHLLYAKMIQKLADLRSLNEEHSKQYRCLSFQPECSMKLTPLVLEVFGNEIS
Thyroid hormone receptor beta (Homo sapiens), sequence (P10828 whole entry, looked up): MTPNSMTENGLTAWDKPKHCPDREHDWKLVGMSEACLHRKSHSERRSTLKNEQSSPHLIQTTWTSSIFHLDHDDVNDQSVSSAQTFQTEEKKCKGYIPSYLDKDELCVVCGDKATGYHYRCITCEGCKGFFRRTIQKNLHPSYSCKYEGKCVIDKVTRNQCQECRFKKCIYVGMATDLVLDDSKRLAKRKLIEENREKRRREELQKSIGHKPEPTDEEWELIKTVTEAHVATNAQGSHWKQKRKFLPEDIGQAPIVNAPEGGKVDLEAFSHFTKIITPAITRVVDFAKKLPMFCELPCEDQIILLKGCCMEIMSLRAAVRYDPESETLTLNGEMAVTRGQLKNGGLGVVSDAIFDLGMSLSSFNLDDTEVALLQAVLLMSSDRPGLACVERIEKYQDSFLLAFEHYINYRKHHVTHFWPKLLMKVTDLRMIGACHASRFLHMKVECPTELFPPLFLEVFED
Retinoic acid receptor RXR-alpha (Homo sapiens), sequence (P19793 whole entry, looked up): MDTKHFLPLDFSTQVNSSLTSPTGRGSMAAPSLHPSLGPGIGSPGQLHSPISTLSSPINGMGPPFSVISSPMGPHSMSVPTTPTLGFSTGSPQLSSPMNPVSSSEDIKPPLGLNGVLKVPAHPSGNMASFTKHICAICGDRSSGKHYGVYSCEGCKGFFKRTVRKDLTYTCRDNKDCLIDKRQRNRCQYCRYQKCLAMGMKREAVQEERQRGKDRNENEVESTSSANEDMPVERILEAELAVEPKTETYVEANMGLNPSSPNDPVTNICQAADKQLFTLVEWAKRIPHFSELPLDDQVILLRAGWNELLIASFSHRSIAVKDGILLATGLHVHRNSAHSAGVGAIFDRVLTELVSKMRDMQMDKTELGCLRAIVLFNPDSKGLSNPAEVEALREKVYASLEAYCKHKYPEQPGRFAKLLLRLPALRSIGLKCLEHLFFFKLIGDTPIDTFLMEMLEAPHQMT

As to `N#CCCCl`, in assay [1], the Potency is > 92 µM (inactive). Moreover, in assay [2], the caspase-3 activation was -0.53% (inactive) and -2.33% (inactive). Moreover, the Potency result in assay [3] and in assay [7] was “inactive” each time. Further, the compound was called inactive in assay [4], in assay [5], in assay [6] and in assay [10]. Moreover, the activation in assay [8] is -0.282% (inactive) and -0.0737% (inactive). The max response in [9] is 4.67% (inactive) and 7.37% (inactive).

For `CCCCCCCCCCCCCC(=O)O`, the activation in assay [11] is 0.574% (inactive). Further, the Potency entry in [12] is “inactive”.

With `Nc1ccc(Br)cc1`, the Potency in [1] was > 92 µM (inactive). Besides, the Potency result in [13], in assay [14], in [15] and in assay [19] was “inactive” in each case. Further, the compound was classed as inactive in assay [4], in [16], in assay [17] and in assay [10]. Also, the activation in assay [11] is 0.791% (inactive); in [8] it was -0.0985% (inactive). The max response in assay [18] is 15.2% (inactive).

On to `CCOP(=S)(OCC)SCSC(C)(C)C`, for which the Potency in assay [1] was > 92 µM (inactive). The Potency result in assay [13], in assay [3], in assay [14], in [15], in assay [7] and in assay [19] was “inactive” each time. Further, in [2], the caspase-3 activation is -3.31% (inactive). The call in [4], in [5], in assay [6] and in [17] was inactive. Also, the max response was 18.1% and -40.8% in assay [20]; -12% (inactive) and 0.279% (inactive) in assay [18]; -1.33% (inactive) and 1.99% (inactive) in assay [9].

In the case of `Nc1c(Cl)c(Cl)nc(C(=O)O)c1Cl`, the Potency in [1] is > 92 µM (inactive). In addition, the Potency result in assay [3], in assay [14], in assay [7] and in assay [19] was “inactive” each time. Moreover, the outcome in assay [4], in assay [17] and in assay [10] was inactive. Further, the activation in assay [8] is -0.763% (inactive) and -1.51% (inactive) and -1.13% (inactive). The max response in assay [9] is 5.28% (inactive) and -6.28% (inactive) and -12.8% (inactive).

For the compound `O=C=NC1CCCCC1`, the Potency in assay [1] is > 92 µM (inactive). Besides, the Potency result in assay [13], in assay [3], in assay [14], in assay [7] and in assay [19] was “inactive” throughout. In addition, the caspase-3 activation in [2] is 0.146% (inactive) and -1.42% (inactive). For the same compound, the call in assay [4], in [16], in [5], in [6], in [17] and in assay [10] was inactive. Moreover, the activation in [11] was -4.4% (inactive) and -2.88% (inactive). The max response in assay [18] was 12.3% (inactive) and -18.1% (inactive); in [9], 3.13% (inactive) and -2.08% (inactive).
